This assay has as its target Estrogen receptor (Homo sapiens) (UniProt P03372). The experiment in a line: displacement of fluorescent estrogen from ERalpha – cell-based, Cos7 ERalpha-GFP, flow cytometry, primary screen (AID 1211).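 Further: 0% = DMSO vehicle wells and 100% = no E2-Alexa633 signal left.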 The note with it: fluorescent ligand competition, stronger effect = higher value. On the technique in general: A flow cytometer gives signals particle by particle.

The source made the active and inactive calls. How the calls were made is not given here.

Sequence of Estrogen receptor (Homo sapiens) (P03372 whole entry, looked up): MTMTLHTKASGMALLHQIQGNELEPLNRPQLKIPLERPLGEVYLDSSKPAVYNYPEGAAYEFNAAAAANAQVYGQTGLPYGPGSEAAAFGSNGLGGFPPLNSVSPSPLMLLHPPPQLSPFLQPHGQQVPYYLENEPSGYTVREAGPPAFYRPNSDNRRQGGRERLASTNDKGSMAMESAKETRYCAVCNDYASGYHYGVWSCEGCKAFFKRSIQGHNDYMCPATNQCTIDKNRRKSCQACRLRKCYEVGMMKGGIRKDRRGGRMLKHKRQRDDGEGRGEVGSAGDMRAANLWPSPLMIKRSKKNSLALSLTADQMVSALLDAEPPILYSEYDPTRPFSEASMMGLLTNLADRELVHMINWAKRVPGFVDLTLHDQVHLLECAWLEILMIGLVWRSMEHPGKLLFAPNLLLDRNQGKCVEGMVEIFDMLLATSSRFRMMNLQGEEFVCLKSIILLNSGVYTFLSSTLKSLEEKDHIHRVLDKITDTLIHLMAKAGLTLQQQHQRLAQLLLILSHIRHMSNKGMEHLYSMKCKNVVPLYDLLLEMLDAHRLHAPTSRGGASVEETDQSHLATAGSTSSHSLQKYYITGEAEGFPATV

Consider `CCC1(CC)NC(=O)N(CC(=O)Nc2sc3c(c2C(N)=O)CCC3)C1=O`, for which the inhibition of ligand binding (at 10 µM) is 38% (inactive).
The same measure, in the same setting: as for `CCCCc1cc2c(=O)c(-c3ccccn3)coc2cc1O`, the figure is 1% (inactive); as for `CC1Cc2ccccc2N1C(=O)CSc1nnc(-c2ccc(S(=O)(=O)N3CCCC3)cc2)o1` (configuration not stated), 56% (inactive); as for `CC1(C)Cc2[nH]c(=O)c(C(=O)O)cc2CO1`, 2% (inactive).
Same read-out and setting: as for `CCN(c1ccccc1)S(=O)(=O)c1ccc2[nH]cc(C(=O)NCCOC)c(=O)c2c1`, the figure is 22% (inactive).
The same measure, in the same setting: the value for `COc1cc([N+](=O)[O-])cc2c1NC(c1ccccc1Cl)C1CC=CC21` (configuration not stated) was 0% (inactive).
With `COc1ccc2c(c1)C1OCCC1C(c1ccco1)N2` (configuration not stated), the inhibition of ligand binding (at 10 µM) is 46% (inactive).
Turning to `COc1ccc(Oc2ccc3c(c2)c2c4n3CCNC4CCC2)cc1` (configuration not stated), the inhibition of ligand binding (at 10 µM) is 0% (inactive).
The same measure, in the same setting: as for `COc1cc(C2CC(=O)Nc3c2ccc2ccccc32)cc(Cl)c1O` (configuration not stated), the figure is 0% (inactive); as for `O=c1oc2cc(O)ccc2c2c1CCCC2`, 7% (inactive).
Still for that read-out and setting: as for `CC(=O)c1ccc2c(c1)C1C=CCC1C(c1ccc(S(=O)(=O)N3CCOCC3)cc1)N2` (configuration not stated), the figure is 0% (inactive); as for `Fc1ccc2c(c1)[C@H]1OCC[C@H]1[C@@H](c1ccco1)N2`, 34% (inactive); as for `CCSc1nc2c(cnn2-c2ccc(C)cc2)c(=O)[nH]1`, 22% (inactive).
Still for that read-out and setting: the value for `COc1cc([N+](=O)[O-])cc2c1N[C@@H](c1ccc(C(=O)O)cc1)[C@H]1CC=C[C@@H]21` was 71% (active).
Turning to `N#Cc1c2c(c(=O)n3c1[nH]c1ccccc13)CCCC2`, for the setting “at 10 µM”, the inhibition of ligand binding was 23% (inactive).
Still for that read-out and setting: the value for `O=C(O)c1cc(-c2ccc(O)cc2)nc2ccccc12` was 5% (inactive); that for `O=C(Oc1cccc(-c2cnc3ccccc3n2)c1)c1ccco1` was 12% (inactive); that for `CCCc1c(C(=O)OCC)[nH]c2c1C(=O)CC(c1ccccc1)C2` (configuration not stated) was 27% (inactive).
On the same count and under the same terms, the value for `CC1=CC(C)C2(CO)COC(c3ccccc3O)C1C2C` (configuration not stated) was 0% (inactive); that for `CCOc1cc2c(c([N+](=O)[O-])c1)NC(c1ccc(Cl)cc1)C1CC=CC21` (configuration not stated) was 0% (inactive); that for `O=c1oc2cc(O)ccc2c2c1CCC2` was 0% (inactive).
Still for that read-out and setting: the value for `O=C(c1cccs1)N1N=C(c2ccccc2)CC1c1ccc(O)cc1` (configuration not stated) was 21% (inactive).
Regarding `CCc1cc2c3c(c(=O)oc2cc1OC)CCCC3`, the inhibition of ligand binding (at 10 µM) is 0% (inactive).
On the same count and under the same terms, the value for `COCCCn1c(Cc2csc(Nc3cccc(Cl)c3)n2)nnc1SCC(=O)OC1CCCCC1` was 37% (inactive); that for `O=c1oc2cc(O)c(Cl)cc2c2c1CCCC2` was 0% (inactive).
The same measure, in the same setting: the value for `O=[N+]([O-])c1cc(/C=N/N2CCN(C3c4ccccc4-c4ccccc43)CC2)ccc1Cl` was 21% (inactive).
On the same count and under the same terms, as for `O=C(Nc1cc(C(F)(F)F)ccc1N1CCOCC1)C1Cc2ccccc2CN1C(=O)c1ccco1` (configuration not stated), the figure is 56% (inactive).
As to `CSCCC(NC(=O)c1ccco1)C(=O)OCC(=O)Nc1sccc1C#N` (configuration not stated), the inhibition of ligand binding (at 10 µM) is 4% (inactive).
For `CC(C)C1Nc2ccc(S(N)(=O)=O)cc2C2C=CCC21` (configuration not stated), the inhibition of ligand binding (at 10 µM) was 70% (active).
Same read-out and setting: the value for `COc1cccc2sc(Nc3nnc(-c4ccc(F)cc4)o3)nc12` was 17% (inactive); that for `CC(=O)c1ccc2c(c1)C1C=CCC1C(c1ccncc1)N2` (configuration not stated) was 9% (inactive).
Same read-out and setting: as for `CC(=O)c1ccc2c(c1)C1C=CCC1C(c1cccc([N+](=O)[O-])c1)N2` (configuration not stated), the figure is 68% (active); as for `CCCNC(=O)c1ccc2c(c1)C1C3CCC(C3)C1C(c1ccccc1)N2` (configuration not stated), 67% (active); as for `CC(=O)N1c2ccc3ccccc3c2C2C=CCC2C1c1ccc(Br)cc1` (configuration not stated), 48% (inactive).
On the same count and under the same terms, the value for `c1coc(C2Nc3ccccc3C3OCCC23)c1` (configuration not stated) was 41% (inactive); that for `Cc1ccc2c(c1)[C@H]1OCC[C@H]1[C@@H](c1ccncc1)N2` was 34% (inactive); that for `COc1cccc(-c2cc(C(=O)Nc3cc(C)nn3-c3ccccc3)no2)c1` was 30% (inactive).
On to `Nc1ccc(-c2nc3c(Cl)c(N)ccc3[nH]2)cc1`, for which the inhibition of ligand binding (at 10 µM) is 14% (inactive).
Regarding `COc1ccc(NS(=O)(=O)c2ccc3c(c2)[C@H]2C=CC[C@H]2[C@@H](c2cccc(OC)c2OC)N3)cc1`, the inhibition of ligand binding (at 10 µM) is 0% (inactive).
As for `Cc1c(C(=O)OCc2ccccc2)[nH]c2c1C(=O)CC(c1ccco1)C2` (configuration not stated), the inhibition of ligand binding was 37% (inactive) (at 10 µM) and 24% (binding inhibition, at 0.1 µM).
For the compound `COc1cccc(C2Nc3c(F)cc(Br)cc3C3C=CCC32)c1OC` (configuration not stated), the inhibition of ligand binding (at 10 µM) was 60% (inactive).
In the case of `Cc1cs/c(=N\N=C\c2ccc(O)cc2)n1Cc1ccco1`, the inhibition of ligand binding (at 10 µM) was 51% (inactive) and the inhibition of ligand binding (binding inhibition, at 0.1 µM) amounted to 55%.
`COc1ccc(CCn2c(SCC(=O)Nc3cc(C)on3)nc3ccsc3c2=O)cc1OC`: the inhibition of ligand binding (at 10 µM) was 33% (inactive).
Regarding `COc1ccccc1N1CCN(C(=O)c2cc3c(s2)CCC3)CC1`, the inhibition of ligand binding runs as follows: (at 10 µM) 41% (inactive); (binding inhibition, at 0.1 µM) 55%.

For the origin of these results see PubChem BioAssay AID1211 (NMMLSC, 2008).
